The list is not random: actives were taken first. Their share in the collection is about 2.4%.
APEX1 inh: blocks human APE1 abasic DNA cleavage. P27695. Potency, µM (highest dose often 65.8 µM), most hits filed as inhibitors. recombinant APE1, TAMRA/BHQ-2 abasic DNA cleavage fluorescence. 350,000 tested, 0.35% active; further: nearly all actives have a fitted effect of over 55% in size
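Endonuclease cleavage of a quenched abasic-site DNA duplex (50 nM) by APE1 (0.75 nM) was tracked by TAMRA dequenching. Compounds were preincubated with enzyme 15 min at room temperature; data normalized to buffer-only and DMSO wells plus NSC13755 control.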
POLB inh: blocks human DNA polymerase beta activity | Potency, µM (highest dose often 114 µM), most hits filed as inhibitors | 340,000 tested, 1.3% active | P06746 | Pol beta primer extension/strand displacement, fluorescence kinetic
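Preincubation: enzyme (10 nM) with compound, 15 min, RT. Reaction: substrate added to 50 nM final. Reads: 0 and 10 min. Analysis: normalized, Hill fit.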
POLH inh: DNA polymerase eta (human) inhibition | Q9Y253 | recombinant Pol eta, fluorescent DNA replication assay | Potency, µM (titrated, usually from 114 µM), actives largely listed as inhibitors | 390,000 tested, 1.2% active
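Fluorescent replication assay: 50 nM final substrate added after a 15 min room-temperature compound preincubation with 10 nM enzyme. Signal taken at 0 min and again at 10 min.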
POLK inh: DNA polymerase kappa (human) inhibition; purified Pol kappa, fluorescent DNA synthesis assay, 10 min; Potency, µM (highest dose often 107 µM), usual class: inhibitors; 400,000 tested, 0.53% active; AID 588579
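Inhibition of 10 nM Pol kappa is measured by a fluorescent read-out at 0 and 10 min following addition of 50 nM substrate (final), with a 15-min room-temperature compound preincubation.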
Pol iota inh: inhibitors of human DNA polymerase iota; Q9UNA4; Pol iota fluorescent replication assay, 10 min; Potency, µM (highest dose often 115 µM), actives largely listed as inhibitors; 390,000 tested, 1% active
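Fluorescent replication assay read twice, at 0 min and 10 min after adding 50 nM (final) substrate. Enzyme (10 nM) and compounds were first incubated 15 min at room temperature; enzyme-free buffer wells were negative controls.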
GLS inhibitor: blocks human kidney-isoform glutaminase activity | O94925 | GLS enzymatic activity, qHTS titration | Potency, µM (highest dose often 45.5 µM), actives largely listed as inhibitors | 410,000 tested, 0.21% active
Target sequence (O94925 whole entry, looked up, canonical isoform): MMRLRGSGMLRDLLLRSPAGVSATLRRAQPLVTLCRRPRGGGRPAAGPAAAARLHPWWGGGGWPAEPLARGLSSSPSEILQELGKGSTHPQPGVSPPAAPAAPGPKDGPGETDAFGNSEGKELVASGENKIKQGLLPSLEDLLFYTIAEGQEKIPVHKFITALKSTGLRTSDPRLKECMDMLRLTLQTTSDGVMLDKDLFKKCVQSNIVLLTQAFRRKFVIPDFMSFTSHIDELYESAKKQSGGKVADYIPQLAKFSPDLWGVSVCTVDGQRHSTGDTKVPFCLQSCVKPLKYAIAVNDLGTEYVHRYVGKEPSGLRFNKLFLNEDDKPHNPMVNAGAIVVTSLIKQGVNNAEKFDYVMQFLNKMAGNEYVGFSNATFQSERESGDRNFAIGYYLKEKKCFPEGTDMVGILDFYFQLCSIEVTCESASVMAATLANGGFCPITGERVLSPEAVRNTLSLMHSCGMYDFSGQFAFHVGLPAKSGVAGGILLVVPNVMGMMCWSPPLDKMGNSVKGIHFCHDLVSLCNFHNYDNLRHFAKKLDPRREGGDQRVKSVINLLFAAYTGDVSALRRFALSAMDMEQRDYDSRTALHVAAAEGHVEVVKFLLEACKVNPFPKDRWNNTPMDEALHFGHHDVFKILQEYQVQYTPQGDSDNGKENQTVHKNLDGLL
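Compounds were pin-transferred onto hKGA, after which L-glutamine (1 mM solution) and a detection mix of glutamate oxidase, HRP and Amplex Red were added. Initial and 30 min RT fluorescence reads were collected.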
Hits are given with their value; . = inactive; ? = inconclusive; / = no result shown; ! = a repeat was not active; [ ] = dose if it differs, or a comment. The call rests on the fitted dose curve; in most records, active means well fitted curve in the direction sought with a large enough effect; inconclusive means small, poorly fitted or top-dose-only effect, or another doubt; inactive means no such curve, though single readings can be large; an effect the other way counts as inactive or inconclusive.

SMILES | APEX1 inh | POLB inh | POLH inh | POLK inh | Pol iota inh | GLS inhibitor
Cc1ccc(-c2cc(C(=O)N/N=C/c3ccc(F)cc3)n[nH]2)o1 | . | ? | . | . | . | .
O=C(N/N=C/c1ccc(O)cc1O)c1ccncc1 | . | . | . | . | . | 13µM
CC(C)C[C@H](NC(=O)C1CC(=O)N(c2ccc3c(c2)OCO3)C1)C(=O)NC1CCCC1 (stereo partly specified) | . | . | 89.1µM | . | . | .
Cc1ccc(C(=O)O/N=C(\N)c2ccc(Br)cc2)cc1 | . | ? | . | . | 89.1µM | .
CCCCCCc1cc2cc(-c3nnc(-c4ccccc4O)o3)c(=O)oc2cc1O | . | ? | 1.8µM | . | ? | .
COC(=O)CCC(=O)OC1(C)C(=O)C=C2C=C(C3CC3)N(Cc3ccc(OC)cc3)C=C2C1=O (stereo unspecified) | .[12.4 µM] | . | . | . | 18µM | .
CCn1c2ccccc2c2cc(NC(=O)c3ccc(=O)oc3)ccc21 | . | ? | ? | ? | 50µM | .
Cc1cc(C)cc(N(CCC#N)C(=O)CSc2n[nH]c(N)n2)c1 | . | / | . | . | . | .
COc1cccc(C2CC(c3ccccc3)=NN2S(=O)(=O)c2ccc(C)cc2)c1OC (stereo unspecified) | . | 50µM | ? | . | . | .
Fc1ccc(-c2oncc2-c2nnnn2-c2ccccc2)cc1F | . | . | . | . | . | .
COc1ccc(S(=O)(=O)NCCC(=O)NC2CCCCC2C)cc1[N+](=O)[O-] (stereo unspecified) | ? | / | . | . | 50µM | .
O=C(COc1ccccc1[N+](=O)[O-])Nc1ccc2oc(=O)ccc2c1 | . | . | . | . | . | .
Cc1cc(C(=O)CCl)c(C)n1Cc1ccco1 | ? | ? | ? | . | ? | .
O=c1cc(CSc2nc3ccccc3c(=O)[nH]2)c2ccc(O)cc2o1 | . | . | 39.8µM | ? | ? | .
OC[C@H]1O[C@@H](Oc2cc(O)cc(/C=C/c3ccc(O)cc3)c2)[C@H](O)[C@@H](O)[C@@H]1O | ? | 20µM | / | / | / | /
Cc1ccc(-c2ccc(/C=N/NC(=S)Nc3ccccc3)o2)cc1[N+](=O)[O-] | . | . | . | . | . | .
Cc1cc(C(=O)Nc2ccc(Cl)cc2)c(C)n1-c1ccccc1 | . | . | . | . | . | .
CC(=O)N(C1=C(Cl)C(=O)c2ccccc2C1=O)C1CCCCC1 | . | . | . | . | ? | 6.3µM
COc1oc(-c2ccccc2)nc1C(F)(F)F | . | . | . | . | . | .
Cc1nn(CC(=O)NCc2cccc(F)c2)c(=O)c2cccn12 | . | . | . | 89.1µM | ? | .
COc1ccc(CCC(=O)NCc2ccco2)cc1 | ? | 40µM | 20µM | ? | . | .
O=[N+]([O-])c1ccc(C(=S)N2CCN(c3ccc(F)cc3)CC2)cc1 | . | . | . | . | . | 15.8µM
O=C(O)c1cc(N/N=C/c2ccc(-c3ccc(F)cc3)o2)ccc1Cl | . | . | ? | . | ? | .
COC(=O)c1ccc(S(=O)(=O)N2C3CCC2CC(NC(=O)C2CC2)C3)cc1 (stereo unspecified) | . | . | . | . | . | .
O=C(Nc1cc(C(=O)N2CCCC2)ccc1N1CCCC1)c1ccccc1F | . | . | . | . | . | .
SMILES | APEX1 inh | POLB inh | POLH inh | POLK inh | Pol iota inh | GLS inhibitor
CN(CC(=O)O)c1ccc(/C=C2\C=Cc3ccccc32)cc1 | / | / | / | 56.2µM! | . | /
O=C(O)CN1C(=O)c2ccc(Oc3ccc4c(c3)C(=O)N(CC(=O)O)C4=O)cc2C1=O | . | . | 32µM | . | . | .
CC(C)(C)C1CCc2onc(C(=O)Nc3ccc(F)cc3F)c2C1 (stereo unspecified) | . | . | . | . | . | .
COc1ccc(C2Nc3cccc4cccc(c34)N2)cc1Br | . | . | . | . | . | ?
CC(C)(C)c1ccc(OCC(=O)NCc2ccco2)c(Br)c1 | . | ? | 45µM | . | ? | .
O=C(Nc1ccc(-c2nc3ccccc3o2)c(O)c1)c1cc(-n2cnnc2)ccc1Cl | . | 35µM | . | . | ? | .
COc1ccc(CNc2ncnc3c2[nH]c2ccccc23)cc1 | . | . | . | . | ? | .
CCN(CC)c1ccc2c(c1)C(=O)N(C)C2=O | . | . | . | . | . | .
O=C1c2c(O)cc(O)cc2OC(c2ccc(O)c(O)c2)C1O (stereo unspecified) | ? | 1.89µM | 5.62µM | 5.97µM | 3.98µM | /
COC(CNC(=O)C1CCC(CNS(=O)(=O)c2c(C)cc(C)cc2C)CC1)OC (stereo unspecified) | . | . | . | . | . | .
COc1ccccc1CNC(=O)c1ccc(CS(=O)(=O)c2ccc(C)cc2)o1 | . | 89µM | 45µM | ? | 71µM | .
CCOC(=O)c1ccccc1NC(=O)CN1CCCN(Cc2cc(C)ccc2C)S1(=O)=O | / | . | . | . | . | .
CCOC(=O)c1cc(-c2ccccc2)n(CCC(=O)NCCc2ccc(OC)c(OC)c2)c1C | / | ? | . | . | . | .
CSc1nc(Sc2ccccc2)c2ccccc2n1 | . | . | . | . | . | .
COc1cc2c(C(=O)Nc3cc(OC)c(OC)c(OC)c3)cn(C)c(=O)c2cc1OC | / | . | . | . | . | .
Cc1ccc(CCNC(=O)C2CCN(c3nn4c(=O)cc(C)nc4s3)CC2)cc1 | . | . | . | . | . | .
Cc1c(C(=S)NC(=O)C2CC2)c(=O)n(-c2ccccc2)n1C | . | . | . | . | . | .
CNC(=O)c1sc(-c2cccnc2)nc1C | . | . | . | . | . | .
Cc1ccccc1NC(=O)CSc1nc(-c2cccs2)nc2cc(=O)[nH]n12 | . | ? | . | ? | 89µM | .
Cc1nnc(NC(=O)c2ccc3c(c2)OCO3)s1 | . | . | . | . | . | .
CC(=O)c1cc(C)c(OCc2cn(CC(=O)c3ccc(O)cc3)nn2)c(C)c1 | / | / | . | . | 7.9µM | .
CCOc1ccc(NC(=O)c2ccc(NC(=O)Cc3n[nH]c(=O)c4ccccc34)cc2)cc1 | . | . | . | . | . | .
CCOc1ccc(/C=C/C(=O)Nc2sc3c(c2C(=O)OC)C(C(=O)OC)CC3)cc1 (stereo unspecified) | / | . | 50.1µM | . | ? | .
